This is a sample that favours compounds with a hit; in the whole collection about 21% have one here.
NS1 inh = qHTS Assay for Inhibitors of Influenza NS1 Protein Function | 270,000 compounds, 0.4% hits | Potency, µM (series often up to 46.1 µM), for inactives: at the highest dose activity, positive = more growth | AID 2326, 2010; calls by dose curve; also: potency is read from the fitted curve at half-maximal effect; actives are rising curves; nearly all actives have a fitted effect of over 50% in size
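Growth recovery, yeast-based: influenza A NS1 expressed in S. cerevisiae causes slow growth, and suppressors are detected by OD600. The parent strain without NS1 is used as positive control.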
Cycloheximide cs = Cycloheximide Counterscreen for Small Molecule Inhibitors of Shiga Toxin. cell reporter, cycloheximide protein synthesis inhibition counterscreen. max response, %. 300,000 compounds, 12% hits; in the data active = max response mostly above about 13%, no sharp cut-off; inactive = mostly below about 14%; also: read at 38.3 µM for the half of the compounds with a filed dose; 0% is about no effect
Pf growth 96h = Primary qHTS for delayed death inhibitors of the malarial parasite plastid, 96 hour incubation; P. falciparum luciferase reporter growth, 96 h; Potency, µM (highest dose often 28.7 µM), for inactives: at the highest dose activity change, negative = inhibition, actives largely listed as inhibitors; 320,000 compounds, 6.9% hits; also: potency is read from the fitted curve at half-maximal effect; % is scaled to controls: 0 for no effect and ±100 for the full control effect
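Luminescence readout: decreased luciferase signal marks inhibited growth of reporter-expressing P. falciparum in infected red cells (2% hematocrit, 0.05% parasitemia final), exposed to compound two generations (96 h, 37 C, 5% CO2).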
Pf growth 48h = Primary qHTS for delayed death inhibitors of the malarial parasite plastid, 48 hour incubation | Potency, µM (top dose mostly 28.7 µM), inactives show top-dose activity change, negative = inhibition, most hits filed as inhibitors | 310,000 compounds, 5.9% hits | P. falciparum luciferase growth in erythrocytes, 48 h | AID 504832, 2011; also: potency is read from the fitted curve at half-maximal effect; % is scaled to controls: 0 for no effect and ±100 for the full control effect
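A one-generation exposure of luciferase-tagged malaria parasites in RPMI 1640/Albumax erythrocyte culture, 37 C and 5% CO2. Inhibition is inferred from decreased luminescence after adding detection reagent.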
Shiga inhibitor = A qHTS for Small Molecule Inhibitors of Shiga Toxin. 290,000 compounds, 9.2% hits. inhibition, % at 38.7 µM. Vero cells, Shiga toxin protein synthesis inhibition reporter; in the data active = inhibition mostly above about 28%, no sharp cut-off; inactive = mostly below about 43%; also: 0% is about no effect
* marks the source's active call; other numbers are inactive results; i = inactive; u = inconclusive; x = no result shown; ! = not active in a repeat. Unless noted, calls follow the shape of the dose curve; as a rule, active = well fitted inhibition curve with a large enough effect; inconclusive = small, poorly fitted or top-dose-only effect, or another doubt; inactive = no such curve, though single readings can be large or run the other way.

SMILES | NS1 inh | Cycloheximide cs | Pf growth 96h | Pf growth 48h | Shiga inhibitor
COc1ccc2c(c1)[C@H]1[C@H](CO2)[C@H](c2ccccc2)[C@]2(C)C(=O)Nc3cc(Cl)ccc3C(=O)N12 | x | x | 1.85µM* | 5.22µM* | x
CCC(c1nnnn1CS(=O)(=O)c1ccc(C)cc1)N1CCN(c2nc3ccccc3s2)CC1 (configuration not stated) | 2% | 16 | 9% | 8.3µM* | 24
CC(C)C1Oc2ccccc2N(CC(=O)NCCCN2C(C)CCCC2C)C1=O (configuration not stated) | 1% | -4 | u | -4% | -9
Nc1ccc(Oc2ccc3c(c2)OCO3)cc1 | x | 12 | u | 34% | 15
O=C(Cc1c(F)cccc1Cl)Nc1cc(S(=O)(=O)N2CCCCC2)ccc1N1CCOCC1 | -3% | -4 | u | 12µM* | -16
COc1ccc(CCNC(=O)c2noc3c2CCCC3)cc1OC | -2% | 9.1* | u | -21% | 2
COC(=O)CC1COc2ccccc2N1S(=O)(=O)c1ccc(OC)cc1 (configuration not stated) | -8% | -6 | u | u | -4
Cc1nnc(NC(=O)COc2ccccc2)s1 | -12% | 1 | 33% | x | -9
CC(=O)c1sc(NC(=O)COc2ccccc2)nc1C | 5% | 15* | 39% | i | 57*
COC(=O)CNC(=O)Cn1c(=O)n(Cc2ccc(F)cc2)c(=O)c2sccc21 | u | 2 | 12µM* | 44% | 9
Cc1cc(NC(=O)C(C)SCC(=O)Nc2ccccc2OC(F)F)no1 (configuration not stated) | 0% | -3 | -16% | u | 24
Cc1cccc(NC(=O)c2ccccc2[N+](=O)[O-])n1 | 2% | 8 | 74% | 5% | -7
Cc1cccc(NC(=O)c2ccc(NC(C)c3ccccc3)c([N+](=O)[O-])c2)n1 (configuration not stated) | 3% | 16 | -2% | 9.3µM* | 19
O=C(CN1C(=O)NC(Cc2c[nH]c3ccccc23)C1=O)NC1CCCCC1 (configuration not stated) | x | x | 0% | -16% | x
O=C(CCNC(=O)c1ccc([N+](=O)[O-])cc1)Nc1ccccc1N1CCCCC1 | x | x | u | -8% | x
CS(=O)(=O)N(Cc1ccccc1Cl)c1ccc(C(=O)N2CCCC2)cc1 | -18% | -3 | 57% | 24% | 2
COc1ccc(CCNC(=O)c2nnn(-c3cccc(C)c3)c2N)cc1OC | 7% | 1 | x | -24% | -6
NS(=O)(=O)c1ccc(CNC(=O)Cc2ccccc2F)cc1 | x | 7 | 17% | -6% | 20
CCSc1ccc(C(=O)Nc2cccc(C)n2)cc1[N+](=O)[O-] | 2% | 10.0* | 2% | 64% | 23*
COc1ccccc1-c1c(-c2ccc(O)cc2O)n[nH]c1C(F)(F)F | 5% | 0 | 13µM* | u | -5
Cc1ccc(C(c2nnnn2CS(=O)(=O)c2ccc(C)cc2)N2CCCC2)cc1 (configuration not stated) | 7% | 1 | u | -2% | 13
COC(=O)C1=C(c2ccc(OC)cc2)OC(=O)C1(C)C | 16% | -3 | u | 32% | -10
Cc1c(Cl)cccc1NC(=O)CN(C1CCCCC1)S(C)(=O)=O | 11% | -3 | u | 14% | -6
c1ccc2c(Oc3ccc4c(c3)OCO4)nncc2c1 | -53% | 29* | 153% | 128% | 76*
C=CCn1c(SCc2nc3ccccc3nc2C)nnc1-c1ccoc1C | 2% | 6 | 7% | u | -11
SMILES | NS1 inh | Cycloheximide cs | Pf growth 96h | Pf growth 48h | Shiga inhibitor
COc1ccccc1-c1ccc(C(=O)O)o1 | -1% | 22*! | 0% | 29% | 75
O=C(NC1=NN(c2ccccc2)CC1)Nc1ccccc1F | -34% | 35* | 0% | 103% | 37*
Cc1ccc(S(=O)(=O)N2c3ccccc3OCC2C(C)(C)C)cc1 (configuration not stated) | -38% | -2 | u | 9.3µM* | -3
O=S(=O)(Cc1nnnn1-c1ccccc1)c1ccc(F)cc1 | 18% | 0 | -9% | 0% | -3
Cc1cc(=O)oc2cc(NC(=O)c3ccccc3OC(F)F)ccc12 | 4% | 30* | 64% | 62% | 115*
CCCC(c1nnnn1Cc1cccs1)N1CCN(c2nc3ccccc3s2)CC1 (configuration not stated) | -18% | 11 | -8% | x | 29
Cc1[nH]c2ccccc2c1Cc1n[nH]c(=S)n1C | 13% | -1 | 5.2µM* | 15% | -2
Cc1cccc(C2N=C(N)Nc3nc4ccccc4n32)c1 (configuration not stated) | 0% | -2 | 0% | -17% | 24
Cc1ccc2c(c1)N(S(=O)(=O)c1ccc(F)cc1)C(C(C)(C)C)CO2 (configuration not stated) | -25% | 10 | 0% | 13µM* | 10
CCCN(CCC)C(=O)c1ccc2c(c1)N(Cc1ccccc1)C(=O)CS2=O (configuration not stated) | u | -3 | -25% | -4% | -13
Cc1nn2c(=O)c(NC(=O)c3ccc(F)cc3)cnc2s1 | 2% | -2 | 7% | 21% | 16
Cc1ccc(C2=NCCn3c2c2ccccc2[n+]3[O-])cc1 | x | x | 57% | -17% | x
CCCCNC(=O)NS(=O)(=O)c1ccc(C(=O)O)cc1 | x | -4 | x | x | -10
O=C(CCc1ccc(S(=O)(=O)N2CCOCC2)cc1)Nc1cc(Cl)ccc1N1CCOCC1 | 0% | -2 | -18% | 6.6µM* | -20
Cc1ccc(-c2nnnn2CS(=O)(=O)c2ccccc2)cc1 | -4% | 19* | 18% | 21% | 20
Cc1ccc(S(=O)(=O)Cn2nnnc2C(C)N2CCN(C(=O)c3ccco3)CC2)cc1 (configuration not stated) | -4% | -3 | 5.2µM* | 10µM* | 25
O=C(N/N=C/c1c[nH]c2ccccc12)c1cc(-c2cccc3ccccc23)n[nH]1 | 19% | 19* | -9% | 1% | 27
Cc1ccc2c(c1)NC(C(C)(C)C)CO2 (configuration not stated) | -2% | -3 | 7% | 16% | -25
CCN1C(=O)/C(=C/c2cccs2)N(C)C1=S | 2% | 0 | 1.7µM* | x | 10
CCCC(C)NC(=O)Cn1c(=O)c2c(ncn2CCC(C)C)n(Cc2ccccc2)c1=O (configuration not stated) | -3% | -1 | u | u | 4
CCCCCC/C=C/c1ccc(C2C3C=CCC(C)C3C(=O)N2Cc2ccccc2)c(F)c1 (configuration not stated) | x | -6 | x | x | 7
